Screening results as filed in PubChem.
Hits are enriched below; roughly 1.5% of the tested compounds scored in any of these assays.
Mtb MenB inh: inhibitors of Mycobacterium tuberculosis MenB enzyme; inhibition, % (concentration not given with the values); P9WNP5; 100,000 compounds, 0.43% hits; MenB enzyme assay, absorbance read-out; in the data active = inhibition above about 21%, passing the limit was not always enough
MbtI inh: inhibitors of Mycobacterium tuberculosis siderophore enzyme MbtI; 100,000 compounds, 0.89% hits; P9WFX0; purified MbtI enzyme, fluorescence intensity read-out; inhibition, % (no concentration beside the values); in the data active = inhibition mostly above about 56%, no sharp cut-off; inactive = mostly below about 77%
Target sequence (P9WFX0 whole entry, looked up): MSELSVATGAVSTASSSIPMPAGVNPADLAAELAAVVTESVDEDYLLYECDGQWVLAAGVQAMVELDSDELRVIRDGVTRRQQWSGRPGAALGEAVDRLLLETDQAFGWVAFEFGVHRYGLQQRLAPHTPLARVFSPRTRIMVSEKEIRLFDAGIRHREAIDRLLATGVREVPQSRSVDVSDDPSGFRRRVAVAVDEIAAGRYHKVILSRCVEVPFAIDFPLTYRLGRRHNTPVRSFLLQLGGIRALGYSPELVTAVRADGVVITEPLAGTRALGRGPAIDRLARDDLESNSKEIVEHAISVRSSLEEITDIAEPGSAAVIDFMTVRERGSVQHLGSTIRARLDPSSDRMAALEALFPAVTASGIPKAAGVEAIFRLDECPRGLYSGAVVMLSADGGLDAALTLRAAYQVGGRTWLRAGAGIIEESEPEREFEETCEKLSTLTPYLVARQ
AID504770: E. coli YBA685 growth inhibition, screen for V. cholerae RctB inhibitors | AID 504770 | z-score (test concentration not listed) | 130,000 compounds, 0.27% hits | E. coli YBA685 rctB-dependent plasmid, OD600 growth, 3 h; hits give low values; in the data active = z-score below about -2, passing the limit was not always enough
PV pol inh: inhibitors of poliovirus RNA polymerase binding and polymerization; poliovirus polymerase elongation, fluorescence polarization; hits give low values; P03300; % elongation, % (compound at 16.7 µg/mL); 150,000 compounds, 0.66% hits; in the data active = % elongation below about 90%
An asterisk follows results filed as active; / = no result shown.

SMILES	Mtb MenB inh	MbtI inh	AID504770	PV pol inh
Cc1ccc(-n2sc3ccccc3c2=O)cc1	-52	101*	-1.4	102
N#Cc1ccc(NS(=O)(=O)Cc2ccccc2)cc1	/	0	0	/
O=C1OCCC1Sc1nc2ccccc2c(=O)[nH]1 (stereo not given)	/	/	-1.2	/
O=c1[nH]c(CN2CCNCC2)nc2ccccc12	-10	-123	0.05	98
CCN(C(=O)Nc1cccc(Cl)c1)c1ccccc1	-13	-7	-0.3	100
CC1Cc2ccccc2N1C(=O)/C=C/c1cccc(F)c1 (stereo not given)	-5	14	0.1	98
Nc1cc(=O)[nH]c2n[nH]c(=S)n12	33*	100*	-0.4	101
S=c1nc(CCCCc2nc(=S)[nH][nH]2)[nH][nH]1	8	72*	-0.45	75*
CCN(CC)S(=O)(=O)c1ccc2[nH]c(=O)cc(C(=O)Nc3ccccc3N3CCN(C)CC3)c2c1	-27	10	-1.1	105
CCOC(=O)C1CCN(c2ccccc2CN2CCN(c3ncc(C(F)(F)F)cc3Cl)CC2)CC1	-10	1	-0.7	105
CCNS(=O)(=O)c1ccc(S(=O)(=O)N(Cc2ccccn2)C2CCCCC2)cc1	-24	-13	-0.6	105
CN1CCC(N(Cc2ccc3c(c2)OCO3)C(=O)c2cn(Cc3ccccc3)c3ccsc23)CC1	24*	0	1.2	104
CCOC(=O)c1[nH]c(C)c(C(=O)NCCc2ccc(OC)c(OC)c2)c1CC	-2	-6	-0.65	100
S=C(c1cccs1)N1CCCC1	-4	/	0.8	101
Clc1ccccc1C1=NC2=S(O1)OC(c1ccccc1Cl)=N2	6	80*	0.6	96
O=c1/c(=C\c2ccncc2)sc2nc3ccccc3n12	-34	/	-0.4	63*
O=C1C=CC(=O)N1Cc1cccs1	/	/	-4.2*	/
Cc1cccc(N=Cc2cccc(O)c2)c1	-52	4	0.3	98
CCOC(=O)c1ccc(C(=S)N2CCCC2)cc1	-8	77*	0.45	69*
C=CCN1C(=O)/C(=C\c2ccc(OC(=O)c3ccco3)c(OC)c2)SC1=S	-37	-9	-0.6	105
O=C(O)CSC1=NCCCN1	1	3	0.35	99
CCOc1ccc(C(=S)N2CCCC2)cc1	-44	-6	2.3	103
O=C(NCCc1ccccc1)c1cc2cc(Cl)cc(Cl)c2oc1=O	/	/	1.7	/
O=C1C=CC(=O)N1c1ccccc1F	-20	100*	-4.7*	104
CC(C)Cc1ccc([C@H](C)C(=O)O)cc1	-8	/	/	99
SMILES	Mtb MenB inh	MbtI inh	AID504770	PV pol inh
CSc1scc2c1C(=O)/C(=C/N(C)C)CC2	-25	21	0.25	63*
CN(C)S(=O)(=O)c1cccc(-c2nnc(SCc3cc(Cl)cc4c3OCOC4)n2N)c1	-28	86	1.6	80*
O=c1[nH]cnc2c1cnn2-c1ccc(C(F)(F)F)cn1	/	41	-1.1	99
CCOc1ccc(/C=C(\C#N)C(=O)Nc2sc3c(c2C(=O)OC)C(C(=O)OC)CC3)cc1OC (stereo not given)	/	/	/	73*
O=C(Nc1sc2c(c1C(=O)NCc1ccco1)CCC2)c1cccs1	-5	2	0.3	101
O=C1C=CC(=O)N1Cc1ccccc1	-3	-13	-2.5*	103
c1cncc(CNCCN2CCOCC2)c1	65*	-8	-0.2	102
Cc1ccc2nc(SCC(N)=O)oc2c1	33*	3	0.65	101
CC1=C(/C=C/C(C)=C/C=C/C(C)=C/C(=O)Nc2ccc(O)cc2)C(C)(C)CCC1	8	-18	/	101
COc1cccc(N2C(=O)CC(Sc3nnc(C)s3)C2=O)c1 (stereo not given)	9	100*	-0.75	101
CC(C)c1ccc(-n2c(=O)[nH]c3ccccc3c2=O)cc1	-25	46	-0.1	73*
c1ccc(-c2nn3c(C4COc5ccccc5O4)nnc3s2)nc1 (stereo not given)	-35	57*	-0.9	92
CC1=C(c2ccc(Cl)cc2)S(=O)(=O)N=C1N1CCC(C(=O)NCc2ccccc2F)CC1	/	/	/	101
O=c1oc(C23CC4CC(CC(C4)C2)C3)ns1	-27	/	-0.45	73*
O=C(Nc1ccccc1)N(Cc1nnc2n1CCCCC2)c1ccc(I)cc1	-7	/	2	90*
O=S(=O)(c1ccc(-c2ccccn2)s1)N1CCOCC1	-16	24	1.8	103
CCSc1ccccc1C(=O)NCCCn1ccnc1	40*	18	0.6	102
N#C/C(C(N)=O)=C(/S)Nc1ccccc1	-16	30	-3.8*	101
CCn1ncc(Cl)c(Cl)c1=O	-13	/	-1	77*
COc1cc(NC(=O)CS)cc(OC)c1	-107	90*	-0.2	99
O=C1OC(c2cccs2)=N/C1=C\c1cccc(F)c1	/	95	-0.2	88*
Cc1ccn(CCC(=O)O)n1	12	-13	-0.7	100
O=C1CC(Cc2ccccc2)C(=O)N1Cc1ccco1 (stereo not given)	36*	-10	-0.2	100
O=C1C=CC(=O)N1c1ccccc1OC(F)(F)F	/	/	-0.3	/
C=CCN(C(=O)CSc1nnc(CC)n2c1cc1oc(C)cc12)c1ccccc1	45*	3	0.05	101
SMILES	Mtb MenB inh	MbtI inh	AID504770	PV pol inh
C=CCn1c(Cc2ccc(OC)c(Cl)c2)n[nH]c1=S	-20	91*	1.8	103
O=C(O)c1c(CN2CCN(c3ccccc3)CC2)c(O)c2ccccc2c1O	-28	0	1.5	86*
CC(C)(C)OC(=O)N1CCN(C2CC(=O)N(c3ccccc3)C2=O)CC1 (stereo not given)	-3	5	0.6	103
O=C(Cn1c(=O)cnc2ccccc21)NCC1CCCO1 (stereo not given)	-23	12	2.5	106
Cn1cc(Br)c(N2C(=O)C=CC2=O)n1	-12	95*	-4.2*	100
CN(C)C(=O)COC(=O)c1cc2ccccc2oc1=O	-23	41	-0.95	103
Cc1nn(Cc2ccccc2Cl)c(C)c1CN(C)Cc1cc(=O)n2c3c(sc2n1)CCCC3	-8	53	-0.2	104
CCC(=O)/C=C\c1nnc2cc3c(cc2c1-c1ccc(CC)o1)OCCO3	-41	17	0.15	99
N#Cc1cc(-c2ccccc2C(F)(F)F)no1	-60	-6	-2.6*	100
CN(C)CCN(C(=O)c1ccco1)c1nc2cc3c(cc2s1)OCO3	7	-2	0.15	102
S=C(c1cccc(OCc2ccccc2)c1)N1CCCCC1	-34	73*	0.1	94
O=C(CNC(=O)c1ccc(Br)o1)NC1CCCc2ccccc21 (stereo not given)	-32	7	-0.1	97
CC1=C/C(=N/OC(=O)c2ccccc2)C=CC1=O	-47	0	-1	102
COc1ccc(C(O)CCC(=O)O)cc1 (stereo not given)	-17	-10	-0.85	103
CCCCNC(=O)CCC(=O)NNc1nc2ccccc2c2nc(-c3ccccc3)nn12	/	/	/	106
